Measured values: PubChem BioAssay AID588489 (Sanford-Burnham Center for Chemical Genomics, 2011)
Screen size: about 360,000 compounds; about 1,300 (0.36%) were called active. No stated cut-off is given here; in the data, active means inhibition above about 35% (passing the limit was not always enough); inactive means the rest. The entries come from a sample that favours actives as a whole.

The compounds below were run against Polyadenylate-binding protein 1 (Homo sapiens) (UniProt P11940) (assay: inhibitors of PABP1 MLLE–PAM2 peptide binding, primary screen, biochemical, fluorescence polarization, FITC-PAM2, GST-MLLE (AID 588489;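 further: plate controls were DMSO wells with GST-MLLE for no effect and wells lacking GST-MLLE protein for full effect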)). Conditions: at 20 µM, hits give high values.
Sequence of Polyadenylate-binding protein 1 (Homo sapiens) (P11940 whole entry, looked up): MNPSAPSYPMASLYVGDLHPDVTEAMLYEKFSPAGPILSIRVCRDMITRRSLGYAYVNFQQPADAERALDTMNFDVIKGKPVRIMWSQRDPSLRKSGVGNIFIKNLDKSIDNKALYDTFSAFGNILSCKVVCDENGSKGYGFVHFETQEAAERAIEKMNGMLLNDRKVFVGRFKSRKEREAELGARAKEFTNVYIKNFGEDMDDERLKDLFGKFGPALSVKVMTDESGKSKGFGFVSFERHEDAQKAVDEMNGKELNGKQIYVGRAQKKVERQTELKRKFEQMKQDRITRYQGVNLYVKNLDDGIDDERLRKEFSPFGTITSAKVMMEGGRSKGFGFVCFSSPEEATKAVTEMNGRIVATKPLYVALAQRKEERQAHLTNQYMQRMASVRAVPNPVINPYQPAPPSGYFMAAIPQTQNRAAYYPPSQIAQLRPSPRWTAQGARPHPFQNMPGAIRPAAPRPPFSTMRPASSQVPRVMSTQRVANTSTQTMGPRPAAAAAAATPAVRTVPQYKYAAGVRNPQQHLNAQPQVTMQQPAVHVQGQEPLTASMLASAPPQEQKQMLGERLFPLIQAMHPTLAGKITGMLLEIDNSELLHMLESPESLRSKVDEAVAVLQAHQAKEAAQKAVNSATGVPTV

inhibition, inactive:
Cc1c(C)c(C)c(S(=O)(=O)NCCc2ccccn2)c(C)c1C -6.36%
NC(CSC12CC3CC(CC(C3)C1)C2)C(=O)O (stereo not given) 11.7%
O=C(CC12CC3CC(CC(C3)C1)C2)Nc1ccc2c(c1)COC2=O 10.3%
CCN(CC)S(=O)(=O)c1ccc(N2CCOCC2)c(NC(=O)C(C)Oc2ccc(F)cc2)c1 (stereo not given) 3.55%
COCC(C)N=CC1=C(O)CC(C)(C)CC1=O (stereo not given) 6.93%
CN(C(=O)CN1C(=O)S/C(=C\c2ccccc2F)C1=O)C1CCS(=O)(=O)C1 (stereo not given) 34%
COC(=O)c1ccccc1N=NNc1ccc([N+](=O)[O-])cc1 18.6%
O=C(NCc1cn2ccsc2n1)Nc1cccc(Cl)c1 -5.66%
COC(=O)c1c(C)[nH]c(C)c1-c1ccc([N+](=O)[O-])cc1 -2.95%
CN1OC[C@@H]2CN(S(=O)(=O)c3cccc(C(F)(F)F)c3)[C@H](c3ccc(-c4cc5ccccc5o4)cc3)C[C@@H]21 -4.18%
CCn1ncc(C2=NOC(C(=O)Nc3ccccc3C(=O)OC)C2)c1C (stereo not given) 10.5%
CCOC(=O)C1CCCN(S(=O)(=O)c2ccc3c(c2)C(C)(C)C(=O)N3C)C1 (stereo not given) 0.52%
Cc1ccc(OCC(=O)Nc2ccccc2C(=O)NC2CC2)cc1C 8.8%
Cc1ccccc1NC(=O)CCOc1ccccc1 4.98%
CC[N+]1(CC)CC2=Cc3ccccc3CC2C1 (stereo not given) -5.91%
CC(=O)Nc1ccc(NC(=O)C(NS(=O)(=O)c2ccc3c(c2)OCCO3)C(C)C)cc1 (stereo not given) 1.54%
Cc1cccc(NC(=O)CSc2nnc(NC(=O)CN3CCOCC3)s2)c1 -8.76%
COc1ccc(-c2nc(CS(=O)CC(=O)NCc3cccnc3)c(C)o2)cc1OC (stereo not given) 23.2%
CC1CCN(C(=S)NC(=O)c2ccccc2Br)CC1 15%
C=CCc1cccc2cc(C(=O)NC3CCCC3)c(=O)oc12 6.38%
COc1ccc(C(=O)C[n+]2ccc(N)c(C)c2C)cc1 -11.1%
CCOc1ccc(NC(=O)CN(C)C(=O)Cc2sc(C)nc2-c2ccc(F)cc2)cc1OCC -16.1%
Cc1cccc(NC(=O)COC(=O)CCc2ccccc2)c1C -0.48%
Cc1ccc(C2=NN(C)c3nc4ccccc4n3C2)cc1 -3.04%
CCOC(=O)c1c(NC(=O)C(C)Sc2c[nH]c3ccccc23)sc2c1CCC2 (stereo not given) 2.56%
O=C(Nc1ccccc1)c1ccccc1Br -11.2%
CSCCC(NC(=O)C1CCC(C)CC1)C(=O)NCc1ccco1 (stereo not given) -8.36%
Cc1nnc(SCC(=O)N2CCOCC2)[nH]c1=O 11.7%
COc1ccccc1C(=O)Oc1ccc(N2C(=O)CCC2=O)cc1 -2.33%
COCCNC(=O)CSc1nc(N)c(NC(=O)c2ccco2)c(=O)[nH]1 -1%
Cc1nn(C)c(Oc2ccc(Cl)cc2)c1C=O -2.27%
COCCCNC(=O)Cc1ccc(-n2c(C)nc3cccnc32)cc1 18.3%
CCOC(=O)c1c(C)[nH]c(C2=NNC(=NC(C)COC)SC2)c1C (stereo not given) -90.6%
CCn1c(CNC(=O)c2ccc(OC)c(OC)c2)nnc1SCC(=O)Nc1ccccc1 -12%
C=CCn1c(SCC(=O)NCc2ccccc2)nnc1-c1cc(Br)ccc1O -75.9%
CNc1nccc(-c2ccc(Cl)cc2)c1C#N 11.5%
CCOC(=O)C(C)n1cnc2c(nnn2-c2cccc(OC)c2)c1=O (stereo not given) 1.6%
Cc1ccc(S(=O)(=O)NNC(=O)Nc2cccc3ccccc23)cc1 3.51%
Cc1cc2nc(C)n(CCCNC(=O)Nc3ccccc3)c2cc1C 4.6%
CCOC(=O)CNc1nc(Cl)nc(Nc2ccc(OC)cc2OC)n1 1.38%
Cc1cc(NC(=O)c2cc3ccccc3o2)no1 16%
O=C1c2cccc(OCC(=O)N3N=C(c4cccs4)CC3c3ccc(F)cc3)c2CCN1Cc1ccccc1 (stereo not given) 0.32%
COc1ccc(NS(=O)(=O)c2ccc(C)c(C(=O)NNC(=O)c3csc(N4CCOCC4)n3)c2)cc1 -13.1%
CCc1ccc2c(c1)NC(=O)C2(C)Cc1ccc(OC(F)(F)F)cc1 (stereo not given) 8.45%
Cc1cc([N+](=O)[O-])c(N2CCC[C@@H]2C(=O)O)c([N+](=O)[O-])c1 11.4%
O=C(CN1C(=O)c2ccc([N+](=O)[O-])cc2C1=O)Nc1nnc(C2CC2)s1 -18.6%
Cc1ccc(C2CCN(C(=S)Nc3cccc(Cl)c3)C2)cc1 (stereo not given) -122%
O=C(O)c1cscn1 -3.08%
NNC(=O)CNC(c1ccccc1)c1cc(Cl)ccc1NC(=O)c1ccccc1 (stereo not given) -2.37%
COc1ccc(NC(=O)c2c(C)oc3c2CCCC3)cc1 6.57%
O=Cc1c(Cl)cccc1Cl 9.74%
COc1ccccc1CNC(=O)CCCn1c(=O)c2ccccc2n(CC(=O)NC2CCCC2)c1=O 12%
Cc1cc(=O)n(C)c(=O)n1CCCNc1ccccc1 -0.23%
Cc1cccc(NC(=O)CSc2nc3c(c(=O)[nH]2)CCCC3)c1C -11.1%
C=CCC(NCCCO)c1cccc(OC)c1OC (stereo not given) 9.54%
CC(CC(=O)N1CCN(S(=O)(=O)c2ccccc2)CC1)n1cncn1 (stereo not given) 21.2%
Cc1cc2cc(CNC(=O)c3cccs3)ccc2[nH]1 38%
CC(Sc1ccc(S(=O)(=O)N2CCN(C)CC2)cn1)C(=O)NC1CCCC(C)C1C (stereo not given) -9.12%
CC(C)(C)OC(=O)N/N=C/c1ccc(C(=O)O)cc1 -10.6%
O=C(CCC(=O)OCc1cccc(C(=O)Oc2ccccc2)c1)Nc1cccc2ccccc12 9.55%
O=C(Cc1ccccc1Cl)N1CCN(c2ccccn2)CC1 -6.28%
CC(C)N(C(=O)Cn1cc(SCC(=O)N2CCCC2)c2ccccc21)C(C)C -0.1%
COc1cccc(-n2c(=S)sc3c(=O)n(-c4ccccc4OC)c(SCC4OCCO4)nc32)c1 -1.94%
Nc1ccc2nc3c(=O)[nH]c(=S)[nH]c3nc2c1 177%
CCOC(=O)CN1C(=O)C(O)(CC(=O)c2ccccn2)c2ccccc21 (stereo not given) 11.1%
Cc1cccc(-n2nc3c(c2NC(=O)c2cc4ccccc4o2)CS(=O)(=O)C3)c1 2.88%
Cc1cc(Cl)ccc1C(=O)C1CCCN(C(=O)CCN2CCCO2)C1 (stereo not given) -4.82%
CC(=O)Oc1ccc(N(C(C)=O)S(=O)(=O)c2ccc3ccccc3c2)cc1Br -22.5%
CCN1C(=O)[C@H]2[C@@H](c3ccc(C)cc3)N3C(=O)N(c4cccc(Br)c4)C(=O)[C@@]3(CC)[C@H]2C1=O 11.2%
COc1ccccc1-c1cc2nc(NCc3cccc(Cl)c3)ccn2n1 10.3%
C#CCOc1ccc(/C=C2/C(=O)ON=C2C)cc1OCC 26.6%
O=C(CN1C(=O)COc2ccc(Cl)cc21)N1CCOCC1 8.9%
Cc1ccccc1NC(=O)N1CCCC1C(=O)NCc1ccccc1 (stereo not given) -5.08%
CC(=O)Nc1cc(-c2ccccc2F)cn2c(-c3cccc(C(F)(F)F)c3)cnc12 -12.1%
COc1ccccc1-c1cc(NC(C)=O)c2ncc(-c3ccc(F)cc3)n2c1 -10.4%
CCOC(=O)CNC(=O)CSc1nc2cccnc2n1CC 0.93%

inhibition, active:
Oc1ccc2ccccc2c1N=Nc1nccs1 55.3%
O=C1CCCC(O)=C1N=Nc1ccc2ncsc2c1 45.2%
CCOC(=O)c1c(NC(=O)C2(C)Cc3ccccc3C(=O)O2)sc2c1CCCC2 (stereo not given) 38.6%
Cc1ccc(C2SCC(=O)N2c2ccccc2)cc1 (stereo not given) 48.1%
COc1cc(/C=C2/C(=O)ON=C2C)ccc1OCc1cccc(F)c1 41.5%
COc1ccc(Nc2cc(Cl)ccc2C(=O)O)cn1 41.8%
CC(C)(C)n1nc2c(c1NC(=O)c1cc3ccccc3o1)CSC2 47.2%
O=S(=O)(Oc1ccccc1C(=S)N1CCOCC1)c1ccc(Cl)cc1 44.5%
O=S(=O)([N-]c1nc2ccccc2nc1-[n+]1ccc(Cc2ccccc2)cc1)c1ccc(Br)s1 43.3%
COc1c(F)c(F)c(-c2csc(N)n2)c(F)c1F 41%
Cc1[nH]c(N)nc(=S)c1CCCNc1ccccc1 40.1%
COCCn1c(N)c(NCc2ccccc2)c(=O)[nH]c1=O 44.1%
Cc1cccc(NC(=S)Nc2ccc(Cl)c(Cl)c2)c1 37.8%
COc1ccc(-c2nc(CS(=O)CC(=O)NCc3ccccn3)c(C)o2)cc1 (stereo not given) 61.9%
Cc1cc2cc(CNC(=O)c3ccc(S(=O)(=O)N4CCOCC4)cc3)ccc2[nH]1 45.1%
CCc1nc2cccnc2n1-c1ccc(C(=O)O)cc1 58.3%
COc1ccc(Br)cc1C(=O)NC(=S)Nc1cc(-c2nc3ccccc3[nH]2)ccc1C 43.3%
COc1ccc(Cl)cc1-n1c(=S)sc2c(=O)n(-c3ccc(F)cc3)c(SCC(=O)O)nc21 43.8%
Cc1csc(NC(=S)Nc2cccc(Cl)c2)n1 35.5%
